These sequences were tested on FXR:RXRa (NR concentration 270 nM, RXRa partner concentration 90 nM) (assay: PBM binding z-score (relative to random genomic background probes); higher = stronger binding; sequences stand for … in GC…GCGATTGACAGCGTAGAATGAAGG).
Outline: (§1)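 Custom Agilent 4×180K protein-binding microarrays carried double-stranded probes, each with a 34-nt variable region. These regions held direct-repeat seeds, single-nucleotide variants, half-site ablations and random human genomic background sequences. Ligand-free nuclear receptor dimers were incubated on the arrays for 1 h, antibodies against each partner (one per run) detected binding, and scanned fluorescence was regression-normalized. Binding z-scores take the random background probes as reference.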

Row | Sequence | PBM binding z-score
1 | GCTTACGAGTCAAAGGTTATAGCATGAATAGAAT | 2.49
2 | CCTAGTTGGTCCGGAGGTCACACACCGGATATGA | 3.5
3 | TAGCCTAGGTCATGCAGGCCAGTATAGTGTCGGC | 3.92
4 | TAGCATAGGTCATGGGCCAGTATACCACGCGAAC | 6.75
5 | TCATACAGGTAAAAGGTGAAAGTCGGTGTGGTAA | 1.87
6 | TCAAGCAGGCCAGAGGGTCACTCAAGAGGTACGG | 1.15
7 | CTACCAAGGTGAACAAGGTCGTCGATTACTATTC | 1.41
8 | TCTGCTAGGTCAACGAGGGTCAGCTAATCTGCTA | 4.68
9 | TCTTGTGGATCAGCAGGTTAAGAAAGCTGGCCAA | 0.261
10 | CCTACTGGACCATTCAGAGGTCATTGATCATATG | 3.05
11 | ATCGAAAGATCGACGAGGTGAGTATACACCGTTT | -0.0851
12 | CCAGACAGGTGAGAAGGTAAGTCAGCCTCGATTA | 0.146
13 | GTGACTGGGGCAAAGCAGGTTACCATAAGGTTGG | 0.845
14 | GCTAGCAGGCCATTTGGGTCACTGAATGACGGGC | -0.0182
15 | TCATATAGGTAAATGCTAGGTAAAAGTCCGATCT | 1.25
16 | ACAGACAGGTGATGAAGGGAACTCAGGCTATCAT | -0.0225
17 | GCTAGTTGGTCAGTAAAAGGTCACACCCCGGTCG | 2.85
18 | ACTATTTGTTGACTTAGGGCAACCGATACGACGC | 0.226

These sequences were tested on LXRa:RXRa (NR concentration 270 nM, RXRa partner concentration 90 nM) in the same assay as above.
Outline: as §1

Row | Sequence | PBM binding z-score
19 | TCTTGTAGATCAAGCAGGCTAAGAAAGCCTGAGT | -0.307
20 | ACTAGCAGACCAAGGGTCACTCAAGATTAGTCCG | 2.89
21 | GCGACTGGGGCAAAGCCGGTTACCATAAGGTTGG | -0.532
22 | ATATGTAGGGTATCGGGTCATTCAGTTTGCGCAT | 2.17
23 | CGTCCAAGGTTATAGGAGGTCAGTGAAGACAGAT | 7.81
24 | ACTATTAGTTGAGACGAAGGCAACCGATAGGTTG | -0.372
25 | CCGACTGGGGCAGAAGGTTACCATAAGCCAGCCC | 1.46
26 | TCATATAGCTAAACAGGTGAAAGTCCGTAAGTTA | -0.00497
27 | CGAACTAGGTCGGAACAGGACAGTGAAGGATGAT | -0.452
28 | TAGCCTAGGTCATTGGGCCAGTATCGTACGCATC | 3.37
29 | TCTCGGAGGACACGAAGGGCAGAGCTTTCCAGAG | -0.265
30 | TCTGCTAGGTCAGTTGGTCAGTTAACGAGCTGCC | 0.257
31 | ACTAGCAGGCCAAGGGTCACTTAAGATTAGTCCG | 2.89
32 | CCTCGGGGGACAGAAGGTCAGAGCTGTCCGCTTT | 3.78
33 | GCTCGGATGACAAGGTCAGAGCTTTGTCCGTAGA | 1.15
34 | CCTACTGGGCCACCAGGTCATTGATATCAACGTT | 1.07
35 | TGAATGAGGTTAAAGAACAGGGAACGTGGCGTCG | 1.98
36 | GCGACTGGGGCATCAGCAGGTTACGATAACTTAA | -0.214
37 | TAGCCTAGGTCATTCAGGAGCCAGTATAGAAAGC | 3.63
38 | ACTGACAGGTGAGTGAAGGTAACTCAGCTGGACG | 0.0865

Row | Sequence | PBM binding z-score
39 | AATACAGGGTCATCGTAGGCCAGAGGACGCACAG | 6.5
40 | CGAACTGGGTCATTGACAGGACAGTGAATAGTAA | 1.97
41 | GCTTACGAGTCAAAGGTTATAGCATGAATAGAAT | 3
42 | CCTAGTTGGTCCGGAGGTCACACACCGGATATGA | 3.34
43 | TAGCCTAGGTCATGCAGGCCAGTATAGTGTCGGC | 2.91
44 | TAGCATAGGTCATGGGCCAGTATACCACGCGAAC | 5.37
45 | TCATACAGGTAAAAGGTGAAAGTCGGTGTGGTAA | 1.87
46 | TCAAGCAGGCCAGAGGGTCACTCAAGAGGTACGG | 0.997
47 | CTACCAAGGTGAACAAGGTCGTCGATTACTATTC | 1.49
48 | TCTGCTAGGTCAACGAGGGTCAGCTAATCTGCTA | 4.83
49 | TCTTGTGGATCAGCAGGTTAAGAAAGCTGGCCAA | 0.254
50 | CCTACTGGACCATTCAGAGGTCATTGATCATATG | 4.64
51 | ATCGAAAGATCGACGAGGTGAGTATACACCGTTT | -0.16
52 | CCAGACAGGTGAGAAGGTAAGTCAGCCTCGATTA | 0.152
53 | GTGACTGGGGCAAAGCAGGTTACCATAAGGTTGG | 0.956
54 | GCTAGCAGGCCATTTGGGTCACTGAATGACGGGC | -0.185
55 | TCATATAGGTAAATGCTAGGTAAAAGTCCGATCT | 1.02
56 | ACAGACAGGTGATGAAGGGAACTCAGGCTATCAT | -0.0438
57 | GCTAGTTGGTCAGTAAAAGGTCACACCCCGGTCG | 4.02
58 | ACTATTTGTTGACTTAGGGCAACCGATACGACGC | 0.188

From the supplement of paper PMC6555819
